Test results taken from PubChem BioAssay AID1159580 (chemical genetic matrix, 2015).
The campaign covered roughly 5,500 compounds. About 2,000 (36%) were called active. Inconclusive results (about 18%) are left out. Rule as the data show it: active = normalized growth mostly below about 0.91 (no sharp cut-off); inconclusive = no clear call, values can overlap the other calls; inactive = mostly above about 0.92. This is one part of the list.

Assay: chemical genetic growth profiling, strain panel (AID 1159580);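 also: tested at 20 µM; growth read once vehicle control cultures reached saturation at 30 °C; 1 = growth at the plate median or of vehicle wells; lower values mean less growth of the strain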
Conditions: growth OD

Measured: normalized growth

CCn1cc(C(=O)O)c(=O)c2cnc(N3CCNCC3)nc21
inactive: S. cerevisiae deletion strains, locus YKL009W, strain mrt4, hits give low values 1.03 | S. cerevisiae deletion strains, locus YKL068W, hits give low values 0.994 | S. cerevisiae deletion strains, locus YKL085W, strain MDH1 (second series), hits give low values 0.984 | S. cerevisiae deletion strains, locus YKL085W, strain MDH1, hits give low values 0.984 | S. cerevisiae deletion strains, locus YKL160W, strain elf1, hits give low values 1.03 | S. cerevisiae deletion strains, locus YKL190W, strain CNB1, hits give low values 1 | S. cerevisiae deletion strains, locus YKR001C, strain vps1, hits give low values 1.02 | S. cerevisiae deletion strains, locus YKR026C, strain gcn3, hits give low values 1.01 | S. cerevisiae deletion strains, locus YKR091W, strain srl3, hits give low values 1 | S. cerevisiae deletion strains, locus YLL001W, strain dnm1, hits give low values 1.01 | S. cerevisiae deletion strains, locus YLL026W, hits give low values 1.02 | S. cerevisiae deletion strains, locus YLL041C, strain sdh2, hits give low values 1.01 | S. cerevisiae deletion strains, locus YLR027C, strain aat2, hits give low values 1.01 | S. cerevisiae deletion strains, locus YLR039C, strain RIC1, hits give low values 0.942 | S. cerevisiae deletion strains, locus YLR058C, strain SHM2, hits give low values 0.988 | S. cerevisiae deletion strains, locus YLR102C, strain apc9, hits give low values 0.993 | S. cerevisiae deletion strains, locus YLR113W, strain HOG1, hits give low values 1.02 | S. cerevisiae deletion strains, locus YLR221C, strain rsa3, hits give low values 1 | S. cerevisiae deletion strains, locus YLR258W, strain gsy2, hits give low values 1.04 | S. cerevisiae deletion strains, locus YLR262C, strain YPT6 (second series), hits give low values 0.992 | S. cerevisiae deletion strains, locus YLR262C, strain YPT6, hits give low values 0.975 | S. cerevisiae deletion strains, locus YLR268W, strain sec22, hits give low values 0.991 | S. cerevisiae deletion strains, locus YLR320W, strain mms22, hits give low values 0.968 | S. cerevisiae deletion strains, locus YLR330W, strain CHS5, hits give low values 0.981 | S. cerevisiae deletion strains, locus YLR342W, strain FKS1 (second series), hits give low values 0.96 | S. cerevisiae deletion strains, locus YLR342W, strain FKS1, hits give low values 1.02 | S. cerevisiae deletion strains, locus YLR357W, strain rsc2, hits give low values 1.01 | S. cerevisiae deletion strains, locus YLR370C, strain arc18, hits give low values 1.02 | S. cerevisiae deletion strains, locus YLR371W, strain rom2, hits give low values 0.981 | S. cerevisiae deletion strains, locus YLR384C, strain iki3, hits give low values 0.999 | S. cerevisiae deletion strains, locus YLR418C, strain cdc73, hits give low values 0.951 | S. cerevisiae deletion strains, locus YML016C, strain PPZ1, hits give low values 0.977 | S. cerevisiae deletion strains, locus YML032C, strain rad52, hits give low values 1 | S. cerevisiae deletion strains, locus YML120C, strain ndi1, hits give low values 1.03 | S. cerevisiae deletion strains, locus YML124C, strain tub3, hits give low values 0.985 | S. cerevisiae deletion strains, locus YMR058W, strain fet3, hits give low values 1.01 | S. cerevisiae deletion strains, locus YMR078C, strain ctf18, hits give low values 0.98 | S. cerevisiae deletion strains, locus YMR125W, strain sto1, hits give low values 1.02 | S. cerevisiae deletion strains, locus YMR129W, hits give low values 1.01 | S. cerevisiae deletion strains, locus YMR205C, strain PFK2, hits give low values 1 | S. cerevisiae deletion strains, locus YMR223W, strain ubp8, hits give low values 0.983 | S. cerevisiae deletion strains, locus YMR231W, strain pep5, hits give low values 1.01 | S. cerevisiae deletion strains, locus YMR263W, strain SAP30, hits give low values 1.01 | S. cerevisiae deletion strains, locus YMR307W, strain GAS1, hits give low values 1.01 | S. cerevisiae deletion strains, locus YNL067W, strain RPL9B, hits give low values 1.03 | S. cerevisiae deletion strains, locus YNL071W, strain lat1, hits give low values 1.01 | S. cerevisiae deletion strains, locus YNL128W, strain TEP1, hits give low values 0.977 | S. cerevisiae deletion strains, locus YNL153C, strain GIM3, hits give low values 1.06 | S. cerevisiae deletion strains, locus YNL183C, strain NPR1, hits give low values 0.997 | S. cerevisiae deletion strains, locus YNL209W, strain ssb2, hits give low values 1 | S. cerevisiae deletion strains, locus YNL233W, strain BNI4, hits give low values 1.02 | S. cerevisiae deletion strains, locus YNL248C, strain rpa49, hits give low values 1.04 | S. cerevisiae deletion strains, locus YNL250W, strain rad50, hits give low values 0.964 | S. cerevisiae deletion strains, locus YNL271C, strain bni1, hits give low values 0.979 | S. cerevisiae deletion strains, locus YNL298W, strain CLA4, hits give low values 0.978 | S. cerevisiae deletion strains, locus YNL307C, strain MCK1, hits give low values 0.991 | S. cerevisiae deletion strains, locus YNL322C, strain KRE1 (second series), hits give low values 1.04 | S. cerevisiae deletion strains, locus YNL322C, strain KRE1, hits give low values 0.997 | S. cerevisiae deletion strains, locus YNR049C, strain mso1, hits give low values 1.01 | S. cerevisiae deletion strains, locus YNR052C, strain pop2, hits give low values 0.979 | S. cerevisiae deletion strains, locus YOL006C, strain TOP1, hits give low values 1.07 | S. cerevisiae deletion strains, locus YOL012C, strain htz1 0.676 | S. cerevisiae deletion strains, locus YOL147C, strain pex11, hits give low values 0.991 | S. cerevisiae deletion strains, locus YOR001W, strain rrp6, hits give low values 1 | S. cerevisiae deletion strains, locus YOR061W, strain CKA2, hits give low values 0.988 | S. cerevisiae deletion strains, locus YOR069W, strain VPS5, hits give low values 0.984 | S. cerevisiae deletion strains, locus YOR070C, strain gyp1, hits give low values 1.02 | S. cerevisiae deletion strains, locus YOR080W, strain dia2, hits give low values 1.02 | S. cerevisiae deletion strains, locus YOR083W, strain WHI5, hits give low values 0.993 | S. cerevisiae deletion strains, locus YOR106W, strain vam3, hits give low values 1.04 | S. cerevisiae deletion strains, locus YOR136W, strain idh2, hits give low values 0.995 | S. cerevisiae deletion strains, locus YOR144C, strain elg1, hits give low values 0.988 | S. cerevisiae deletion strains, locus YOR184W, strain ser1, hits give low values 1 | S. cerevisiae deletion strains, locus YOR231W, strain MKK1, hits give low values 1.03 | S. cerevisiae deletion strains, locus YOR265W, strain rbl2, hits give low values 1.02 | S. cerevisiae deletion strains, locus YOR270C, strain vph1, hits give low values 1.16 | S. cerevisiae deletion strains, locus YOR290C, strain snf2, hits give low values 1.04 | S. cerevisiae deletion strains, locus YOR316C, strain cot1, hits give low values 0.99 | S. cerevisiae deletion strains, locus YPL051W, strain arl3, hits give low values 1.02 | S. cerevisiae deletion strains, locus YPL078C, strain atp4, hits give low values 1.04 | S. cerevisiae deletion strains, locus YPL106C, strain sse1, hits give low values 1.01 | S. cerevisiae deletion strains, locus YPL240C, strain hsp82, hits give low values 1 | S. cerevisiae deletion strains, locus YPL256C, strain CLN2, hits give low values 1.08 | S. cerevisiae deletion strains, locus YPR119W, strain clb2, hits give low values 0.993 | S. cerevisiae deletion strains, locus YPR141C, strain kar3, hits give low values 0.981 | S. cerevisiae deletion strains, locus YPR163C, strain tif3, hits give low values 0.984 | S. cerevisiae deletion strains, locus YPR167C, strain met16, hits give low values 0.979 | S. cerevisiae deletion strains, strain wtn01, hits give low values 0.982 | S. cerevisiae strains, strain wild type, hits give low values 0.998
